Screening data (PubChem)
VLA-4 inh: inhibition in a human VLA-4 binding assay | VLA-4 expressing cells, ligand binding flow cytometry | inhibition, % (about 7 µM as worked out from the volumes in the protocol) | hit rate 0.2% among 330,000 | P13612; in the data active = inhibition above about 50%
AI-2 QS modul: modulators of Vibrio harveyi AI-2 quorum sensing system; Vibrio harveyi JMH597 AI-2 luminescence/OD600 ratio, 9 h; hits give low values; strain lacks LuxN and CqsS sensors; 0 = neutral-control median; activity change, % at 7.5 µM; hit rate 0.4% among 300,000; in the data active = activity change below about -75%, passing the limit was not always enough;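 note: luminescence divided by OD600 gain over 9 h not by final OD600 alone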
DSG3 Ab inh: human desmoglein-3 autoantibody binding inhibition; P32926; DSG3-coupled beads, scFv-anti-DSG3-GFP binding, flow cytometry; hits give low values; binding (percent of control), % at 10 µM; hit rate 0.48% among 310,000; AID 588358;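 active = binding more than 3 SD below its plate's average and above zero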;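 note: hits lower antibody fragment binding to DSG3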
Target sequence (P32926 whole entry, looked up, the tested form may be a part): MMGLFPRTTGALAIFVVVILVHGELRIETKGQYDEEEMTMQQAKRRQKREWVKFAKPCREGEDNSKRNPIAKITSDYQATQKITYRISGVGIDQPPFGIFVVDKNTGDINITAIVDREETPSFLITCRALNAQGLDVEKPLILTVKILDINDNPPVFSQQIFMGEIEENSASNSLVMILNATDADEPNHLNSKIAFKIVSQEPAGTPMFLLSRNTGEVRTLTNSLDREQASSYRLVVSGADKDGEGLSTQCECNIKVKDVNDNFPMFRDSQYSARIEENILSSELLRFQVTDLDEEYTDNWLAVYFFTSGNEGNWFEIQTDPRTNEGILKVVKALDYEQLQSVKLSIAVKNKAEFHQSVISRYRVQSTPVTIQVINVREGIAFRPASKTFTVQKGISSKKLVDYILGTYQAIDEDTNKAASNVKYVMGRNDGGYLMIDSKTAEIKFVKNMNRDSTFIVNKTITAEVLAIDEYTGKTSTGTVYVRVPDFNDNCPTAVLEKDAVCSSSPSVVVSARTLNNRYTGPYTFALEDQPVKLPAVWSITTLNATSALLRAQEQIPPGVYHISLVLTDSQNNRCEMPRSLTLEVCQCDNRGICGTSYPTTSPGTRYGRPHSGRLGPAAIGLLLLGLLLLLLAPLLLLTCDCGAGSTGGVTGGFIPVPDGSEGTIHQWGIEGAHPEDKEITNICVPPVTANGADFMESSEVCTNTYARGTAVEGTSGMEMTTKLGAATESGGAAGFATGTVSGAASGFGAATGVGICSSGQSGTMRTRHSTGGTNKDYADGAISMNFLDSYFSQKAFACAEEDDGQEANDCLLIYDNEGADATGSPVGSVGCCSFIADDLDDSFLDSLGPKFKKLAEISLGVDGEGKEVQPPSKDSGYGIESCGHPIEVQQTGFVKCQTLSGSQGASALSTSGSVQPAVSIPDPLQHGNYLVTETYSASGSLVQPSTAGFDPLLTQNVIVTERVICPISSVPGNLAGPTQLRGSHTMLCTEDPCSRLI
NTR1 ag: activates human neurotensin receptor 1 | P30989 | NTR1-U2OS beta-arrestin-GFP spot imaging, agonist mode | activation, % at 20 µM | hit rate 0.17% among 330,000;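 active = activation at or above 40% of the spot to cytoplasm intensity ratio, with at least 20 cells analyzed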
Numbers stand for hits; i = inactive; ? = inconclusive; nt = no result shown. Only some compounds are listed: those with a hit (about 1.1% of all), similar ones and a draw of the others.

SMILES | VLA-4 inh | AI-2 QS modul | DSG3 Ab inh | NTR1 ag
Cc1cc2cc(CNC(=S)Nc3ccc(OC(F)F)cc3)ccc2n1C | i | i | 62.5 | i
CC(C)(C)NC(=O)Cc1ccc(S(=O)(=O)N2CCCC2)s1 | i | i | 75.2 | i
COc1ccc(NC(=O)CSc2nnc(Cc3ccccc3)c(=O)n2N)c(OC)c1 | i | i | i | i
FC(F)Oc1ccc(NC(=S)NCc2ccccc2)cc1 | i | i | i | i
CCN(CC)CCCNC(=O)CNC(=O)c1nn(-c2ccc(OC)cc2OC)c(=O)c2ccccc12 | nt | nt | i | nt
COc1ccc(NC(C)C(=O)Nc2cccc(S(=O)(=O)N3CCOCC3)c2)cc1OC (stereo unspecified) | i | nt | nt | i
CN(C)C(CNC(=O)C1CC(=O)N(c2cccc(C(F)(F)F)c2)C1)c1ccccc1 (stereo unspecified) | nt | nt | i | nt
CCOC(=O)c1sc2nc3c(SCCC(=O)O)cc(C(=O)c4cc(OC)ccc4O)cn3c(=O)c2c1C | nt | i | 55.3 | nt
O=C(/C=C/c1cccc(F)c1)N1CCc2ccccc21 | i | i | 18.1 | i
COc1cc(CC(=O)OCC(=O)Nc2ccc(S(=O)(=O)N3CCCC3)cc2)cc(OC)c1OC | i | i | i | i
O=C(N/N=C/c1ccc(OC(=O)c2ccc([N+](=O)[O-])cc2)cc1)c1cccnc1 | i | i | 8.2 | i
Cc1ccc(C)c(N2CCN(C(=O)CCCn3c(=S)[nH]c4cc5c(cc4c3=O)OCO5)CC2)c1 | i | i | 77.8 | i
COc1cc(Cl)c(S(=O)(=O)N2CCCC2)cc1Cl | i | i | i | i
O=C(OCCNc1nc(-c2ccccc2)nc2ccccc12)c1cccnc1 | i | i | i | i
COc1ccccc1C(=O)NN(C)C1=NS(=O)(=O)c2ccccc21 | i | i | i | i
COc1cccc(C(=O)NCC2CCCN(C(=O)Cc3cccc(C)c3)C2)c1OC (stereo unspecified) | nt | nt | i | nt
COC(=O)[C@H](Cc1ccccc1)NC(=O)Cn1cnc2c(NCc3ccccc3)ncnc21 | nt | nt | i | i
C[C@@H]1CN([C@H](C)CO)C(=O)c2c(c3ccccc3n2C)-c2ccccc2CO[C@H]1CN(C)C(=O)NC1CCCCC1 | nt | nt | i | nt
OC(CCN1CC2CCC(CC2)C1)(Cc1ccccc1)c1ccco1 (stereo unspecified) | nt | nt | i | nt
CCC1NC(=O)c2cccnc2-n2c1nc1ccc(OC)cc1c2=O (stereo unspecified) | nt | nt | i | nt
CSc1ccc(CCNC(=O)C2CCCN(S(=O)(=O)N3CCOCC3)C2)cc1 (stereo unspecified) | i | i | 76.9 | i
COCCCn1c(=O)c2ccccc2n(CC(=O)NCCC2=CCCCC2)c1=O | i | i | i | i
CCO[C@H]1OC(C(=O)N2CCOCC2)=C[C@@H](c2coc3ccccc3c2=O)[C@@H]1CCCO | i | i | i | i
Cc1ccc(S(=O)(=O)Nc2cc(Cl)c(O)c3ncccc23)cc1 | i | -227 | nt | i
Cc1ccn(C(=O)c2ccc(NC(=O)C3CC3)cc2)n1 | i | i | 73.5 | i
SMILES | VLA-4 inh | AI-2 QS modul | DSG3 Ab inh | NTR1 ag
Cc1nn(Cc2ccc(F)cc2)c2sc(C(=O)Nc3ccccc3N3CCOCC3)cc12 | i | i | 85.6 | i
CC(C)c1ccc(N(CC(=O)NC2CCCCC2)C(=O)CCC(=O)Nc2ccccn2)cc1 | i | i | 62 | i
O=C(CSc1ccc(-c2ccc3c(c2)OCO3)nn1)Nc1nccs1 | i | i | 95 | i
CCCC(=O)Nc1ccc(Oc2ccc(NC(=O)CCC)cc2)cc1 | i | i | 55 | i
O=C(c1ccco1)N1CCN(Cc2ccccc2Br)CC1 | i | i | 72 | i
O=C(NCCCO)c1ccc2nc(-c3ccco3)c(-c3ccco3)nc2c1 | nt | nt | 36 | nt
Nc1nc(SCC(=O)Nc2ccc(S(N)(=O)=O)cc2)n[nH]1 | i | i | i | i
COc1cccc(/C=N/NC(=O)CNC(=O)/C=C\c2ccccc2)c1O | i | i | i | 62
CCCN1Cc2cc(OC)ccc2-c2ccccc2S1(=O)=O | nt | nt | i | i
COc1ccc(CN(C)C(=O)c2cc(S(=O)(=O)Nc3ccccc3F)ccc2C)c(OC)c1 | i | i | i | i
Cc1ccccc1NC(=O)Cc1nc(COC(=O)c2ccc([N+](=O)[O-])cc2)cs1 | nt | nt | i | i
O=C(CCC(=O)N1CCN(c2ccccc2F)CC1)N1CCN(c2ccccc2)CC1 | i | i | 77.0 | i
COc1ccc2c(C)cc(SC3CCOC3=O)nc2c1 (stereo unspecified) | i | i | i | i
CC(C)CCCN1C(N(C)C)=NC[C@@H]1Cc1ccccc1 | i | nt | i | i
O=C(CSc1n[nH]c(-c2ccco2)n1)Nc1ccccc1Cl | i | i | 43 | i
Cc1ccc(F)cc1NC(=O)CCC(=O)c1cccs1 | i | i | i | i
CC1CCN(c2ccc(NC(=O)c3ccc([N+](=O)[O-])o3)cc2)CC1 | i | i | i | 42
COc1ccc(/C=C\C(=O)NCC(=O)N/N=C/c2cccc(OC)c2O)cc1 | i | i | i | i
COc1cc(NC(C)=O)c2ncccc2c1NC(C)=O | i | i | i | i
CCc1cccc2c(SCC(=O)NCC3CCCO3)nc(-c3ccc(F)cc3)nc12 (stereo unspecified) | i | i | 78.2 | i
O=C(CSc1nc(-c2ccc(F)cc2)cs1)Nc1ccccn1 | i | i | 44 | i
N/C(=N\OC(=O)Nc1ccccc1)c1ncc([N+](=O)[O-])s1 | i | -88.1 | i | i
CCOc1ccc(N(CC(=O)NCCSCc2ccco2)S(=O)(=O)c2ccc(C)cc2)cc1 | i | i | 81 | i
CC(=O)c1ccc(-n2ccc(=O)cc2)cc1 | i | i | i | i
CCCN(C(=O)CSCc1ccc(C)cc1)c1c(N)n(Cc2ccccc2)c(=O)[nH]c1=O | nt | nt | i | nt
SMILES | VLA-4 inh | AI-2 QS modul | DSG3 Ab inh | NTR1 ag
O=C(CCCCC(=O)Nc1ccc(F)cc1)Nc1ccc(F)cc1 | i | i | i | i
CC1CCN(S(=O)(=O)c2ccc3c(c2)c(=O)c(C(=O)NCc2ccco2)cn3C)CC1 | i | i | i | i
O=[N+]([O-])c1ccc2[nH]c(O)c(N=NC3CCS(=O)(=O)C3)c2c1 (stereo unspecified) | i | i | 85 | i
Cc1c(C(=O)N2CCN(C3CCS(=O)(=O)C3)CC2)oc2ccc(Cl)cc12 (stereo unspecified) | nt | nt | ? | i
O=C(CNC(=O)c1ccco1)OCc1ccc(Br)cc1 | i | -76.5 | i | i
O=C1c2ccccc2C(=O)c2c(O)c(O)cc(O)c21 | i | nt | i | i
COc1ccc(NC(=O)C2CC(=O)N(c3ccccc3F)C2)cc1S(=O)(=O)N1CCCCC1 (stereo unspecified) | nt | nt | i | nt
Cc1[nH]c2ccccc2c1C(=O)COC(=O)c1ccc([N+](=O)[O-])s1 | i | -128.1 | i | i
CC(C)(C)NCC(O)c1cc(O)cc(O)c1 (stereo unspecified) | i | i | 45 | nt
Cc1cc2c(cc1C)C(=O)C(Br)=C(N)C2=O | nt | nt | i | nt
Cc1ccc(C(c2cc(Br)ccc2O)N2CCSCC2)cc1 (stereo unspecified) | i | i | i | i
COc1ccc(-c2nc(N)ncc2-c2ccccc2)c(O)c1 | i | i | i | i
O=C(CCCn1c(=S)[nH]c2cc3c(cc2c1=O)OCO3)N1CCN(c2ccccc2F)CC1 | i | i | i | i
O=C(NNc1nc2cc3c(cc2s1)OCCO3)c1ccc(F)cc1 | i | -89.9 | i | i
COc1cccc(C2c3c(oc4ccccc4c3=O)C(=O)N2Cc2ccco2)c1 (stereo unspecified) | i | i | 67 | i
NC(=O)c1cc(N2C(=O)C=CC2=O)ccc1Cl | i | -82.2 | i | i
